Experimental data as given in PubChem BioAssay (NCI).
Compounds without any hit were thinned out: in the full panel of roughly 83,000, 20% have a hit.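 Results are percent growth after 48 hours of single-concentration exposure. 100 means growth as in untreated cells, lower positive values show inhibition; negative values down to -100 show cell death.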 Active and inactive are the calls of the source. Rule for the calls: active = growth percent below 10; inactive = the rest.

tested on: OVCAR-5 ovarian; assay: NCI-60 one-dose screen, 48 h (100 = growth as untreated, 0 = no growth, -100 = all killed); details: 10 µM unless noted

| Structure (SMILES) | growth |
| --- | --- |
| CC1OC(n2c3ccccc3c3c4c(c5c6ccccc6[nH]c5c32)C(=O)N(CCN[C@H]2CCC[C@@H]2N)C4=O)CC(O)C1O (stereo partly specified) | 80.4% (inactive) |
| Oc1ccc(-c2nnc3c4[nH]ccc4ncn23)cc1 | 113% (inactive) |
| Nc1c(Br)cc2c(c1Br)Cc1cc(Cl)ccc1-2 | 93.2% (inactive) |
| C#C[C@]1(O)CC[C@H]2[C@@H]3CC=C4c5sc(-c6cccc(Br)c6)nc5CC[C@]4(C)[C@H]3CC[C@@]21C | 75.5% (inactive) |
| O=C1NN(C(=O)c2ccccc2)C(c2ccc(Cl)c(Cl)c2)=C/C1=C\c1ccccc1[N+](=O)[O-] | -18.6% [6.75 µM] (active) |
| NS(=O)(=O)c1ccc(CCn2c(SCC(=O)N/N=C/c3cc4ccccc4[nH]3)nc3ccccc3c2=O)cc1 | 113% (inactive) |
| CC(C)CC(=O)C(CCc1ccccn1)C(C)C (stereo unspecified) | 105% (inactive) |
| Cc1cc(C#Cc2ccc(C(C)(C)C)cc2)ccc1-n1c(/C=C/c2c(Cl)cccc2Cl)nc2ccccc2c1=O | 106% (inactive) |
| CCOC(=O)c1ccc(NC(=O)CSC(N)=O)cc1 | 99.1% (inactive) |
| CCOCCNc1ccc(S(=O)(=O)c2ccc(N)cc2)cc1N | 103% (inactive) |
| CC(=O)O[C@@H]1CC2C(C)(C)CCCC2(C)C2=C1C(=O)C(C(C)C)=CC2=O (stereo partly specified) | -45.4% (active) |
| CCN(CC)CCCC(C)Nc1c(-c2ccccc2)cnc2cc(Cl)ccc12 (stereo unspecified) | 83.4% (inactive) |
| COc1ccc(CNc2c3ccccc3nc3ccccc23)cc1F | 36.9% (inactive) |
| Clc1ccc(-c2cnc3c(-c4ccnc(N5CCNCC5)c4)cnn3c2)cc1 | -21.2% (active) |
| CN(C)N1C(=O)c2c(Cl)c(Cl)c(Cl)c(Cl)c2C1=O | 115% (inactive) |
| O=C(Nc1ccc(Cl)cc1)c1cc(-c2ccc(Cl)cc2)c2sc(=O)[nH]c2n1 | 32% (inactive) |
| COc1cnc2c(c1)C(=O)c1c-2n(CCCN2CCNCC2)c(=O)c2cc(Cl)ccc12 | -96.1% (active) |
| Nc1c(C(=O)C[C@@H](N)CO)ccc2c1C(=O)CCO2 | 72.8% (inactive) |
| C=C1C(=O)O[C@H]2[C@H]1CC/C(COC(=O)NCc1ccc(Cn3c(=O)sn(CCCl)c3=O)cc1)=C\CC[C@@]1(C)O[C@@H]21 | 109% (inactive) |

| Structure (SMILES) | growth |
| --- | --- |
| O=C1/C(=C/N2N=C(c3ccc(Cl)cc3)CC2c2ccccc2O)SC(=S)N1c1cccc(C(F)(F)F)c1 (stereo unspecified) | 82.3% (inactive) |
| COc1cnc2c(c1)C(=O)c1c-2n(CCCN2CCN(C)CC2)c(=O)c2cc(Cl)ccc12 | 77.9% (inactive) |
| C[C@H](NC(=O)c1snnc1C1CC1)c1c(F)cccc1Cl | 115% (inactive) |
| CC(C)(C)c1ccc(OC(=O)Nc2ccccc2)cc1 | 106% (inactive) |
| N/C(=N\OC(=O)c1ccccc1)C(C(=O)NOC(=O)c1ccccc1)C1CCCCC1 (stereo unspecified) | 92.2% (inactive) |
| CC(C)c1ccc2c(c1)CCC1C2CCCC1(C)NCc1ccccc1 (stereo unspecified) | 53.5% (inactive) |
| Cc1ccncc1NC=O | 110% (inactive) |
| Nc1c(N)c2ccccc2c2ccccc12 | 107% (inactive) |
| O=C1/C(=C/c2cc(F)cc(F)c2)Cc2cc(F)cc(F)c21 | 96.6% (inactive) |
| CNC(=O)c1c(NC(=O)c2ccc(C(C)C)cc2)sc2c1CCC(=O)C2 | -45.9% (active) |
| COc1cc(C2CC(c3ccccc3)=NN2C=O)ccc1Oc1ccnc2cc(Cl)ccc12 (stereo unspecified) | 84.2% (inactive) |
| CO[C@H](C(=O)[C@@H](O)[C@@H](C)O)[C@@H]1Cc2cc3cc(O[C@H]4C[C@@H](O[C@H]5C[C@@H](O)[C@H](O)C(C)O5)[C@H](O)C(C)O4)c(C)c(O)c3c(O)c2C(=O)[C@H]1O[C@H]1C[C@@H](O[C@H]2C[C@@H](O[C@H]3C[C@](C)(O)C(=O)C(C)O3)[C@@H](O)C(C)O2)[C@H](O)C(C)O1 (stereo partly specified) | 13.1% (inactive) |
| COc1cc(-c2nc(-c3ccc(-c4nc5ccc(F)cc5[nH]4)cc3)no2)cc(OC)c1OC | 72.9% (inactive) |
| CC(=O)NC1C(O[C@H]2C[C@H]3[C@@H]4CC=C5C[C@@H](O)CC[C@]5(C)[C@H]4CC[C@]3(C)[C@H]2[C@H](C)C(=O)CCC(C)C)OCC(O)C1O (stereo partly specified) | 74.2% (inactive) |
| O=C(CCl)Nc1ccc2c(c1)C(=O)c1ccccc1C2=O | 18.6% (inactive) |
| Cc1csc(N/N=C/c2ccncc2)n1 | 112% (inactive) |
| COc1ccc(-c2cnc(-c3ccncc3-c3cccc(OC)c3)o2)cc1 | 57.4% (inactive) |
| C#Cc1cccc(Nc2nc3cc([N+](=O)[O-])ccc3nc2Nc2ccc(O)cc2)c1 | 45.8% (inactive) |
| COc1cccc(-c2nc3sccn3c2-c2ccnc(NCCN3CCCN(C)S3(=O)=O)n2)c1 | 102% (inactive) |

tested on: OVCAR-4 ovarian; assay: as above; details: 10 µM unless noted

| Structure (SMILES) | growth |
| --- | --- |
| CC1OC(n2c3ccccc3c3c4c(c5c6ccccc6[nH]c5c32)C(=O)N(CCN[C@H]2CCC[C@@H]2N)C4=O)CC(O)C1O (stereo partly specified) | 34.9% (inactive) |
| Oc1ccc(-c2nnc3c4[nH]ccc4ncn23)cc1 | 102% (inactive) |
| Nc1c(Br)cc2c(c1Br)Cc1cc(Cl)ccc1-2 | 95.1% (inactive) |
| C#C[C@]1(O)CC[C@H]2[C@@H]3CC=C4c5sc(-c6cccc(Br)c6)nc5CC[C@]4(C)[C@H]3CC[C@@]21C | 100% (inactive) |
| O=C1NN(C(=O)c2ccccc2)C(c2ccc(Cl)c(Cl)c2)=C/C1=C\c1ccccc1[N+](=O)[O-] | 12.2% [6.75 µM] (inactive) |
| NS(=O)(=O)c1ccc(CCn2c(SCC(=O)N/N=C/c3cc4ccccc4[nH]3)nc3ccccc3c2=O)cc1 | 68.7% (inactive) |
| CC(C)CC(=O)C(CCc1ccccn1)C(C)C (stereo unspecified) | 111% (inactive) |
| Cc1cc(C#Cc2ccc(C(C)(C)C)cc2)ccc1-n1c(/C=C/c2c(Cl)cccc2Cl)nc2ccccc2c1=O | 134% (inactive) |
| CCOC(=O)c1ccc(NC(=O)CSC(N)=O)cc1 | 122% (inactive) |
| CCOCCNc1ccc(S(=O)(=O)c2ccc(N)cc2)cc1N | 100% (inactive) |
| CC(=O)O[C@@H]1CC2C(C)(C)CCCC2(C)C2=C1C(=O)C(C(C)C)=CC2=O (stereo partly specified) | 13.4% (inactive) |
| CCN(CC)CCCC(C)Nc1c(-c2ccccc2)cnc2cc(Cl)ccc12 (stereo unspecified) | 83% (inactive) |
| COc1ccc(CNc2c3ccccc3nc3ccccc23)cc1F | 26.1% (inactive) |
| Clc1ccc(-c2cnc3c(-c4ccnc(N5CCNCC5)c4)cnn3c2)cc1 | -60.9% (active) |
| CN(C)N1C(=O)c2c(Cl)c(Cl)c(Cl)c(Cl)c2C1=O | 111% (inactive) |
| O=C(Nc1ccc(Cl)cc1)c1cc(-c2ccc(Cl)cc2)c2sc(=O)[nH]c2n1 | 13% (inactive) |
| COc1cnc2c(c1)C(=O)c1c-2n(CCCN2CCNCC2)c(=O)c2cc(Cl)ccc12 | 53.4% (inactive) |
| Nc1c(C(=O)C[C@@H](N)CO)ccc2c1C(=O)CCO2 | 86.4% (inactive) |
| C=C1C(=O)O[C@H]2[C@H]1CC/C(COC(=O)NCc1ccc(Cn3c(=O)sn(CCCl)c3=O)cc1)=C\CC[C@@]1(C)O[C@@H]21 | 60.6% (inactive) |

| Structure (SMILES) | growth |
| --- | --- |
| O=C1/C(=C/N2N=C(c3ccc(Cl)cc3)CC2c2ccccc2O)SC(=S)N1c1cccc(C(F)(F)F)c1 (stereo unspecified) | 37% (inactive) |
| COc1cnc2c(c1)C(=O)c1c-2n(CCCN2CCN(C)CC2)c(=O)c2cc(Cl)ccc12 | 43.9% (inactive) |
| C[C@H](NC(=O)c1snnc1C1CC1)c1c(F)cccc1Cl | 110% (inactive) |
| CC(C)(C)c1ccc(OC(=O)Nc2ccccc2)cc1 | 113% (inactive) |
| N/C(=N\OC(=O)c1ccccc1)C(C(=O)NOC(=O)c1ccccc1)C1CCCCC1 (stereo unspecified) | 72.8% (inactive) |
| CC(C)c1ccc2c(c1)CCC1C2CCCC1(C)NCc1ccccc1 (stereo unspecified) | 67.7% (inactive) |
| Cc1ccncc1NC=O | 108% (inactive) |
| Nc1c(N)c2ccccc2c2ccccc12 | 96.5% (inactive) |
| O=C1/C(=C/c2cc(F)cc(F)c2)Cc2cc(F)cc(F)c21 | 110% (inactive) |
| CNC(=O)c1c(NC(=O)c2ccc(C(C)C)cc2)sc2c1CCC(=O)C2 | -74.3% (active) |
| COc1cc(C2CC(c3ccccc3)=NN2C=O)ccc1Oc1ccnc2cc(Cl)ccc12 (stereo unspecified) | 35% (inactive) |
| CO[C@H](C(=O)[C@@H](O)[C@@H](C)O)[C@@H]1Cc2cc3cc(O[C@H]4C[C@@H](O[C@H]5C[C@@H](O)[C@H](O)C(C)O5)[C@H](O)C(C)O4)c(C)c(O)c3c(O)c2C(=O)[C@H]1O[C@H]1C[C@@H](O[C@H]2C[C@@H](O[C@H]3C[C@](C)(O)C(=O)C(C)O3)[C@@H](O)C(C)O2)[C@H](O)C(C)O1 (stereo partly specified) | 8.45% (active) |
| COc1cc(-c2nc(-c3ccc(-c4nc5ccc(F)cc5[nH]4)cc3)no2)cc(OC)c1OC | 30.9% (inactive) |
| CC(=O)NC1C(O[C@H]2C[C@H]3[C@@H]4CC=C5C[C@@H](O)CC[C@]5(C)[C@H]4CC[C@]3(C)[C@H]2[C@H](C)C(=O)CCC(C)C)OCC(O)C1O (stereo partly specified) | 87.8% (inactive) |
| O=C(CCl)Nc1ccc2c(c1)C(=O)c1ccccc1C2=O | 36.8% (inactive) |
| Cc1csc(N/N=C/c2ccncc2)n1 | 116% (inactive) |
| COc1ccc(-c2cnc(-c3ccncc3-c3cccc(OC)c3)o2)cc1 | 37.6% (inactive) |
| C#Cc1cccc(Nc2nc3cc([N+](=O)[O-])ccc3nc2Nc2ccc(O)cc2)c1 | 43.9% (inactive) |
| COc1cccc(-c2nc3sccn3c2-c2ccnc(NCCN3CCCN(C)S3(=O)=O)n2)c1 | 78% (inactive) |
